Hits are enriched below; roughly 1.4% of the tested compounds scored in any of these assays.
ASM inhibitor = human S-ASM enzyme inhibition; 0.006% of 340,000 active; placental ASM, HMU-PC fluorogenic substrate, 60 min; Potency, µM (titrated, usually from 57.5 µM), without a hit: at the highest dose activity change, negative = inhibition, actives largely listed as inhibitors; AID 504937; further: potency means the concentration at half of the fitted maximal effect
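Fluorescence read-out (Ex 386 nm, Em 447 nm) after stopping the reaction at pH 10. Enzyme: ASM from human placenta; substrate HMU-PC0, 9 uM final; 60 min, 37 °C. Compound preincubation 10 min, ambient temperature.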
CCT modulator = changes cytosolic chaperonin activity | purified chaperonin ATPase assay, HTRF ADP detection, 30 min | activity change, % (no concentration beside the values), hits read low | 0.3% of 360,000 active; in the data active means activity change below about -30%; further: on the % scale 0 is the no-effect control and ±100 the full control effect
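Nucleotide hydrolysis assay: TRiC at 20–40 nM final (set by batch activity) with 10 uM ATP, 30 min at 37 °C, in presence of 76 uM compound. Detection by competitive ADP HTRF, 30 min ambient.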
p53 reactivator = restores transcriptional activity of mutant p53 | 0.063% of 320,000 active | H1299 p53-A138V BP100-luciferase reporter, luminescence, 24 h | Potency, µM (series often up to 92.2 µM), without a hit: at the top dose activity change, positive = activation, usual class: activators | AID 504706; further: potency means the concentration at half of the fitted maximal effect; % of control where 0% means no effect; nearly all actives have a fitted effect of over 45% in size
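p53-null H1299 cells stably carrying temperature-sensitive p53-A138V and a BP100-luciferase reporter were pinned with compounds (4-point, 1:5 series) and held 24 hrs at 37 deg C. Luminescence was read 10 min after detection reagent.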
12-LOX inh = inhibitors of human 12S-lipoxygenase ALOX12 | purified 12hLO, xylenol orange hydroperoxide absorbance | Potency, µM (doses to about 108 µM), without a hit: at the highest dose activity change, negative = inhibition, usual class: inhibitors | 1.1% of 580,000 active | AID 1671190; further: potency means the concentration at half of the fitted maximal effect; on the % scale 0 is the no-effect control and ±100 the full control effect
Target sequence (P18054 whole entry, looked up): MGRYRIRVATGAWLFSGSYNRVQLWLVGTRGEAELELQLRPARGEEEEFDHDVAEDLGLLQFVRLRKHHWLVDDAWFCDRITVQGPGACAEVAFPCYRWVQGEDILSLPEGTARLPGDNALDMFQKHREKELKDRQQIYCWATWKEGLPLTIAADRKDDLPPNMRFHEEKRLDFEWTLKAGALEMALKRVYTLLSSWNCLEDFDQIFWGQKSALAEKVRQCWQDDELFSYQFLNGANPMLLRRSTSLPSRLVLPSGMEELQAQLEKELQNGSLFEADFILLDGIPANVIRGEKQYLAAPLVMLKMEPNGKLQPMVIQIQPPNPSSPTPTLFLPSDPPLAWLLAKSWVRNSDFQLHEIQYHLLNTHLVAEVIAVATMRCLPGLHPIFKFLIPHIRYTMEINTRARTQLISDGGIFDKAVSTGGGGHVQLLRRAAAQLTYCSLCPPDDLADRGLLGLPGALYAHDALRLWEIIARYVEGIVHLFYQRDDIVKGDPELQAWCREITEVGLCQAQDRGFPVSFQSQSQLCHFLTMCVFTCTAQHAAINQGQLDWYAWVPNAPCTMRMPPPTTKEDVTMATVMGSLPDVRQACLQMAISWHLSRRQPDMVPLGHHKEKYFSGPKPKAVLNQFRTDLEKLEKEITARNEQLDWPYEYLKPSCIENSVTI
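Hydroperoxide product was detected by ferrous iron/xylenol orange as the 573 to 405 nm absorbance ratio. Arachidonic acid at 40 uM (final) was turned over for 30 min at room temperature by 150 nM human 12hLO, pH 7.0 Hepes buffer, after 15 min compound preincubation.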
PINK1 modulator = PINK1 expression modulation. PINK1 immunofluorescence, high-content cytometry, 24 h. Potency, µM (doses to about 76.6 µM), without a hit: at the top dose activation (PINK1 increase), most hits filed as activators. 0.2% of 410,000 active. AID 624263; active means well fitted activation curve with a large enough effect; inconclusive means small, poorly fitted or top-dose-only effect; cell line not stated here; further: potency means the concentration at half of the fitted maximal effect; % of control where 0% means no effect; nearly all actives have a fitted effect of over 65% in size
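Compound titrations (5 concentrations, 24 h) on a stable cell line; DMSO and CCCP controls. Endpoint: fixed-cell PINK1 immunofluorescence with mitochondrial, cell and nuclear markers, scanned by microplate cytometer.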
MmCpn inh = inhibitors of Methanococcus maripaludis chaperonin TRiC (MmCpn) | purified Mm-Cpn ATPase, ADP Transcreener TR-FRET | Potency, µM (titrated, usually from 76.9 µM), without a hit: at the top dose activity, negative = inhibition, usual class: inhibitors | 0.031% of 330,000 active; further: potency means the concentration at half of the fitted maximal effect; on the % scale 0 is the no-effect control and ±100 the full control effect; nearly all actives have a fitted effect of over 80% in size
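ATPase turnover read by TR-FRET ADP competition (Eu cryptate antibody/ADP-d2, 665/590 nm): 10uM ATP final, 25nM Mm-CPN final, 30 min 37degC after 10-min compound preincubation, pH 7.4 Tris/KCl/MgCl2/DTT buffer.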
* = called active by the depositor; ? = inconclusive; . = not tested or not shown; ! = a repeat was not active; [ ] = dose if it differs, or a comment. Unless noted, the call rests on the fitted dose curve; in most records, active means well fitted curve in the direction sought with a large enough effect; inconclusive means small, poorly fitted or top-dose-only effect, or another doubt; inactive means no such curve, though single readings can be large; an effect the other way counts as inactive or inconclusive.

SMILES	ASM inhibitor	CCT modulator	p53 reactivator	12-LOX inh	PINK1 modulator	MmCpn inh
O=C/C=C/c1ccccc1	3%	-1	14%	1%	1%	1%
COCc1cn(C[C@H]2C[C@@H]3CCN2C[C@@H]3C(=O)N2CCCC2)nn1	.	.	.	15%[176 µM]	.	.
O=C1NC(=O)N(c2cccc(Cl)c2)C(=O)/C1=C\c1ccc(Sc2nc3ccccc3[nH]2)o1	-11%	-1	-8%	10µM*	-1%	-12%
COc1cccc(CNCCc2c[nH]c3ccccc23)c1	-4%	-1	-5%	-23%	2%	2%
O=C(O)CC[n+]1ccc(-c2cc[n+](CCC(=O)O)cc2)cc1	.	.	.	14µM*	.	.
COc1ccc(CN2C(=O)CC(=O)NC2=S)cc1	8%	-2	-2%	45µM*	0%	2%
Cc1oc2cc(OCC(=O)N3CCN(C)CC3)ccc2c(=O)c1Oc1ccccc1	.	.	.	-6%	.	.
CCc1ccc(CNCCc2ccc(OC)cc2)cc1	.	.	.	2.5µM*	.	.
C=CCN1C(=O)NC(=O)/C(=C\c2ccc(-c3ccccc3[N+](=O)[O-])o2)C1=O	-9%	2	-8%	35µM*	-2%	-1%
O=C1NC(=O)N(Cc2ccco2)C(=O)/C1=C\c1cccn1CCOc1ccc(Cl)cc1	-20%	-2	9%	40µM*	-3%	1%
CCCCCCC[n+]1ccc(-c2cc[n+](CCCCCCC)cc2)cc1	-1%	-1	-2%	?	-1%	-2%
O=C1NC(=O)N(c2ccccc2F)C(=O)/C1=C/c1ccc(Sc2nc3ccccc3[nH]2)o1	-3%	-5	-2%	32µM*	1%	-10%
CCCN1CCc2cc(O)cc3c2C1Cc1ccc(O)c(O)c1-3 (stereo not drawn)	.	.	.	7.9µM*	.	.
Clc1ccc(CNCCc2ccc3c(c2)OCO3)cc1	-1%	-5	-6%	4.5µM*	6%	2%
Cc1ccc(/C=C2\C(=O)NC(=S)N(c3ccc(F)cc3)C2=O)s1	4%	0	2%	?	1%	-2%
CS(=O)(=O)NC[C@H]1C[C@@H]2CCN1C[C@@H]2CN1C[C@@H]2C[C@H](C1)c1cccc(=O)n1C2	.	.	.	45%[176 µM]	.	.
CC1=C/C(=N\NC(=S)NCCc2ccccc2)CC(C)(C)C1	-3%	-2	?	4.5µM*	3%	-3%
COc1ccc(-[n+]2c(-c3ccccc3)cc(-c3ccccc3)cc2-c2ccccc2)cc1	-2%	1	-11%	-2%	16µM*	1%
COc1cc(CN2C(=O)NC(=O)C3(Cc4cc(C)ccc4N(C)C3)C2=O)cc(OC)c1 (stereo not drawn)	-1%	0	4%	-8%	10%[38.3 µM]	-3%
Cc1cccc(OCCn2cccc2/C=C2/C(=O)NC(=O)N(Cc3ccco3)C2=O)c1	-19%	1	10%	-72%	3%	-1%
COC(=O)[C@@H]1N=C(c2ccc(OC)cc2)O[C@]12C(=O)N(Cc1ccc(OC)cc1)c1ccccc12	.	-47*	.	?	0%	.
Cc1cccc(-n2c(/C=C/c3ccccn3)nc3ccccc3c2=O)c1	76%	-38*	.	-4%	1%	-3%
O=C1NC(=S)NC(=O)C1C/C=C/c1ccccc1	-1%	-2	5%	4µM*	4%[38.3 µM]	-1%
COCCNC(=O)Cn1cc(/C=C2\C(=O)NC(=O)N(c3ccccc3F)C2=O)c2ccccc21	-1%	2	3%	0%	5%	1%
O=C1CSC(c2ccc(F)c(Br)c2)c2cn[nH]c2N1 (stereo not drawn)	.	.	.	-15%	.	.
SMILES	ASM inhibitor	CCT modulator	p53 reactivator	12-LOX inh	PINK1 modulator	MmCpn inh
CCOC(=O)CC(SP(=S)(OC)OC)C(=O)OCC (stereo not drawn)	.	.	.	23µM*!	.	.
N#CC1=C(N)Oc2c(c(=O)sc3ccccc23)C1c1cccnc1 (stereo not drawn)	-3%	-43*	2%	4%	6%	-5%
COc1ccc(/C=C/C=C2C(=O)NC(=S)NC2=O)cc1	-1%	0	.	35µM*	0%	.
O=C1NC(=O)N(c2ccccc2)C(=O)/C1=C/c1ccc(Sc2ccccc2)o1	1%	1	2%	.	-3%[38.3 µM]	-7%
Cc1cc(O)c2c(c1)C(=O)C13C(=C2O)C(=O)[C@H]2[C@@H](O)[C@@H]1[C@H]1[C@H](O)[C@@H]3C(=O)C3=C(O)c4c(O)cc(C)cc4C(=O)C312 (stereo partly drawn)	-8%	-3	7%	.	28µM*	-1%
CCOc1ccccc1NC(=O)c1cn(C)c2ccccc12	.	.	.	2%	.	.
O=C1Nc2ccccc2Sc2ccccc21	0%	0	-5%	?	4%	1%
COc1ccc(CCNCc2ccc(Cl)cc2)cc1	.	.	.	14µM*	.	.
O=c1[nH]c(=S)n(CCC2=CCCCC2)c(O)c1/C=N/Nc1ccccc1	-10%	-3	0%	35µM*	0%	-3%
C=CCN1CCc2cccc3c2[C@H]1Cc1ccc(O)c(O)c1-3	8%	1	.	7.9µM*	0%	-1%
O=C(CNC12CC3CC(CC(C3)C1)C2)c1ccc(Cl)cc1	.	.	.	0%	.	.
C[N+]1(CC(COCc2ccccc2)OC(=O)Cc2ccccc2)CCOCC1 (stereo not drawn)	9%	-2	-2%	40µM*	-2%	-2%
COc1ccc2c(c1)CC1(CN2C)C(=O)NC(=O)N(CCc2ccccc2)C1=O (stereo not drawn)	-6%	-1	-2%	40µM*	3%[38.3 µM]	1%[15.4 µM]
O=C(N/N=C/c1c(O)n(Cc2ccc(F)cc2)c(=O)[nH]c1=O)c1ccccc1O	21%	-2	25%	?	?	-1%
CCN1C(=O)NC(=O)/C(=C/c2cc(C)n(-c3sc(C)c(C)c3C#N)c2C)C1=O	-6%	-1	8%	?	9%	-1%
CN(C)P(=O)(C(Cl)=C(N1CCCCC1)N1CCCCC1)N(C)C	3%	-1	32µM*	-17%[57.4 µM]	-4%[38.3 µM]	0%
O=C1N(c2ccccn2)C[C@H]2CN(Cc3ccccc3)CCN12	.	.	.	4%[176 µM]	.	.
O=C(N/N=C/c1c(O)n(Cc2ccccc2)c(=O)[nH]c1=O)c1ccccc1O	10%	-3	32µM*	?	?	-1%
CN1CCc2c([nH]c3ccccc23)C12CCNCC2	.	.	.	-4%	.	.
COc1ccc(CN2C(=O)NC(=O)/C(=C\c3cc(OC)c(OC)c(OC)c3)C2=O)cc1	2%	1	-1%	?	-1%	-1%
CC(=O)OC1C(=O)OCC23CCC4(C)OC4C2OC2CC(OC(=O)C=CC=CC(=O)OCCC1C)C3(C)C21CO1 (stereo not drawn)	-3%	-1	.	-58%	-7%	.
COc1ccc(CN2C(=O)NC(=O)/C(=C\c3ccco3)C2=O)cc1	-9%	1	-1%	40µM*	10%	-1%
